Measurements as given in PubChem BioAssay (Tox21).
Results filed as inconclusive are left out. Calls of active or inactive are those of the source. Unless noted, calls follow the shape of the dose curve; as a rule, active = well fitted curve in the direction sought with a large enough effect in the repeat runs; inconclusive = weak or mixed curves; inactive = no such curve, though single readings can be large; an effect the other way counts as inactive or inconclusive.

Legend:
[1] = qHTS assay to identify small molecule agonists of the sonic hedgehog signaling (Shh) pathway (AID 1259368; calls by dose curve;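 also: NIH/3T3-derived 3T3Gli1-Luc cells carrying a stable Gli1-driven firefly luciferase reporter; series mostly up to about 92 µM; nearly all actives have a fitted effect of over 15% in size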)
In short: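 3T3Gli1-Luc (NIH/3T3 clone, stable Gli1-Luc); 4 hr pre-incubation, then cpd in DMSO 24 hr, 37 C/5% CO2; luciferase reagent 30 min RT; luminescence.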

[2] = qHTS assay to identify small molecule antagonists of the sonic hedgehog signaling (Shh) pathway (AID 1259369; calls by dose curve; also: nearly all actives have a fitted effect of over 45% in size)
In short: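 3T3Gli1-Luc, conditioned-medium-stimulated, 24hr cpd, 37C/5% CO2; Gli1-driven firefly Luc luminescence after 30min RT with luciferase reagent. Cells plated 4hr before cpd.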

[3] = qHTS assay to identify small molecule agonists of the androgen receptor (AR) signaling pathway in the presence of an antagonist - cell viability counter screen (AID 1259379);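 also: MDA-kb2 human breast cancer cells carrying an MMTV luciferase reporter; series mostly up to about 92 µM; nearly all actives have a fitted effect of over 25% in size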
In short: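 Cells: MDA-kb2 (MMTV-luc, AR and GR elements), 3,000/well, 5 hr settle. Added: nilutamide 3.0uM final, then compounds (15 conc.). Incubation: 16 hr, 37C, no CO2. Read-out: CellTiter-Fluor, 1 hr, fluorescence.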

[4] = qHTS assay to identify small molecule agonists of the estrogen receptor beta (ER-beta) signaling pathway - cell viability counter screen (AID 1259380); also: nearly all actives have a fitted effect of over 30% in size
In short: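 HEK293T ER-beta-UAS-bla; 2% CS-FBS; 6 hr pre-plate, 16 hr cpd at 37C/5% CO2; LiveBLAzer read first, then CellTiter-Glo 30 min RT, luminescence.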

[5] = qHTS assay to identify small molecule antagonists of the estrogen receptor beta (ER-beta) signaling pathway - cell viability counter screen (AID 1259382);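 also: HEK293T cells carrying ER-beta-UAS-bla reporter stimulated with estradiol; series mostly up to about 92 µM; nearly all actives have a fitted effect of over 55% in size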
In short: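 Cells: ER-beta-UAS-bla HEK293T, 2,000/well, 2% CS-FBS, 6 hr settle. Cpd + E2 (1nM final), 16 hr, 37C/5% CO2. Bla FRET substrate 2 hr RT, then CellTiter-Glo 30 min RT, luminescence.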

[6] = target: Estrogen receptor (Homo sapiens) (UniProt P03372); test: qHTS assay to identify small molecule agonists of the estrogen receptor alpha (ER-alpha) signaling pathway in the presence of an antagonist (AID 1259383; calls by dose curve; also: top concentration of the series differs between compounds; nearly all actives have a fitted effect of over 15% in size)
In short: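 VM7Luc4E2, endog. ER-alpha + 4×ERE-luc; charcoal-stripped FBS, phenol red-free, 5 d; 24hr plating; +10.0nM ICI-182,780 (final); cpds 15 conc, 22hr, 37C/5% CO2; ONE-Glo luminescence.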

[7] = qHTS assay to identify small molecule agonists or antagonists of the thyroid stimulating hormone receptor (TSHR) signaling pathway - wild type cell line counter screen (AID 1259384; calls by dose curve)
In short: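 Wild-type Hek293 cells, 800/well, 18 h at 37C, then compound with Ro20-1724 for 30 min RT. cAMP by HTRF (cAMP-d2/anti-cAMP cryptate), 1 h RT, fluorescence read. 15 concentrations, triplicates.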

[8] = qHTS assay to identify small molecule agonists of the estrogen receptor alpha (ER-alpha) signaling pathway in the presence of an antagonist - cell viability counter screen (AID 1259386);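 also: series mostly up to about 92 µM; cells exposed to compounds for 22 h at 37 °C before the viability read; nearly all actives have a fitted effect of over 30% in size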
In short: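 VM7Luc4E2, stripped-serum pre-culture 5 d; 24hr plating; +ICI-182,780 10.0nM final; cpds 15 conc, 22hr, 37C/5% CO2; CellTiter-Fluor added at 21hr, fluorescence 1hr later.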

[9] = target: Progesterone receptor (Homo sapiens) (UniProt P06401); test: qHTS assay to identify small molecule agonists of the progesterone receptor (PR) signaling pathway (AID 1346784; calls by dose curve; also: nearly all actives have a fitted effect of over 30% in size)
In short: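 Cells (PR-UAS-bla HEK 293T, GripTite) were plated in assay medium containing 2% charcoal-stripped FBS and incubated 6 hr. Test compounds in DMSO were added for 16 hr at 37C. FRET substrate was then loaded for 2 hr at room temperature before fluorescence reading.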

[10] = target: Progesterone receptor (Homo sapiens) (UniProt P06401); test: qHTS assay to identify small molecule antagonists of the progesterone receptor (PR) signaling pathway (AID 1346795; active = well fitted inhibition curve with a large enough effect in the signal ratio in the repeat runs, not every such curve was filed as active; the % refers to the signal ratio)
In short: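 Antagonist mode: compounds tested against 1 nM (final) promegestone stimulation in HEK293T cells expressing PR-UAS-bla reporter, 16 hr at 37C, 5% CO2; beta-lactamase activity detected via B/G FRET substrate after 2 hr at room temperature.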

[11] = qHTS assay to identify small molecule antagonists of the progesterone receptor (PR) signaling pathway - cell viability counter screen (AID 1346798); also: series mostly up to about 92 µM; nearly all actives have a fitted effect of over 50% in size
In short: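 Counter screen for cytotoxicity: viability of PR-UAS-bla HEK293T cells was measured with CellTiter-Glo luminescence following 16 hr compound exposure in the presence of R5020.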

[12] = qHTS assay to identify small molecule antagonists of the TGF-beta/Smad signaling pathway - cell viability counter screen (AID 1346824); also: nearly all actives have a fitted effect of over 50% in size
In short: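 SBE-bla HEK 293T cells, incubated overnight, then compound plus 0.25 ng/mL TGF-beta1 (stock added) for 5 hr at 37 C. Viability was read in the same wells by CellTiter-Glo luminescence after 30 min at room temperature.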

[13] = qHTS assay to identify small molecule agonists of the TGF-beta/Smad signaling pathway - cell viability counter screen (AID 1346829); also: top concentration of the series differs between compounds; nearly all actives have a fitted effect of over 45% in size
In short: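 Compound-treated SBE-bla HEK 293T cells (5 hr, 37 C) were assessed for viability with CellTiter-Glo in parallel with the reporter read.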

[14] = target: Thyrotropin receptor (Homo sapiens) (UniProt P16473); test: qHTS assay to identify small molecule antagonists of the thyroid stimulating hormone receptor (TSHR) signaling pathway (AID 1259385; calls by dose curve; also: nearly all actives have a fitted effect of over 20% in size)
In short: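 TSHR-HEK293 cells (800/well) plated 18 h, then compounds with Ro20-1724 and TSH at 1.5 ng/mL final, 30 min at room temperature. cAMP quantified by HTRF (cAMP-d2/anti-cAMP-cryptate, 1 h); 15 concentrations in triplicate.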

[15] = qHTS assay to identify small molecule agonists of the progesterone receptor (PR) signaling pathway - cell viability counter screen (AID 1346799; calls by dose curve; also: nearly all actives have a fitted effect of over 45% in size)
In short: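 Cells (PR-UAS-bla HEK293T) are plated at 3,000/well in 2% charcoal-stripped FBS medium, rested 6 hr, dosed and incubated 16 hr at 37C. CellTiter-Glo is then added and luminescence measured after 30 min at room temperature.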

[16] = qHTS assay to identify small molecule agonists of the TGF-beta/Smad signaling pathway (AID 1346859; active = well fitted activation curve with a large enough effect in the signal ratio in the repeat runs, not every such curve was filed as active; the % refers to the signal ratio; also: series mostly up to about 77 µM)
In short: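 Reporter line: HEK 293T with stably integrated SBE-controlled beta-lactamase. Compound exposure lasts 5 hr at 37 C and 5% CO2; substrate loading follows for 2 hr at room temperature, with emission read at 460 and 530 nm.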

[17] = target: Thyrotropin-releasing hormone receptor (Homo sapiens) (UniProt P34981); test: qHTS assay to identify small molecule antagonists of the thyrotropin-releasing hormone receptor (TRHR) signaling pathway (AID 1346877; active = well fitted inhibition curve with a large enough effect in the repeat runs, not every such curve was filed as active; also: series mostly up to about 51 µM)
In short: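 Intracellular calcium fluorescence, read kinetically every second over 3 min, reports TRH-evoked signalling in HEK293 cells carrying TRHR. Test compounds were added 5 min ahead of a 1 nM TRH challenge.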
% is scaled to controls: 0 for no effect and ±100 for the full control effect.

Thyrotropin-releasing hormone receptor (Homo sapiens), sequence (P34981 whole entry, looked up): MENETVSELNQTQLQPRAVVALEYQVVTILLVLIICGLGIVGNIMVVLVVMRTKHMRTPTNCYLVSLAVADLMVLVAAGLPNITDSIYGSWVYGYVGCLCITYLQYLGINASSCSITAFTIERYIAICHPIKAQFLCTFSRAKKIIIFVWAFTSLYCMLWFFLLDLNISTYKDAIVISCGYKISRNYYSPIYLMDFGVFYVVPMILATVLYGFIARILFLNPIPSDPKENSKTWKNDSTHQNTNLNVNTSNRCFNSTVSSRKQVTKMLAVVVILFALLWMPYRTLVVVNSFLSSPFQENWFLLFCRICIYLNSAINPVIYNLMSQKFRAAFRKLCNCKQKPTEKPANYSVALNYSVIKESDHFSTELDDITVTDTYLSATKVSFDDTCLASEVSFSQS
Progesterone receptor (Homo sapiens), sequence (P06401 whole entry, looked up): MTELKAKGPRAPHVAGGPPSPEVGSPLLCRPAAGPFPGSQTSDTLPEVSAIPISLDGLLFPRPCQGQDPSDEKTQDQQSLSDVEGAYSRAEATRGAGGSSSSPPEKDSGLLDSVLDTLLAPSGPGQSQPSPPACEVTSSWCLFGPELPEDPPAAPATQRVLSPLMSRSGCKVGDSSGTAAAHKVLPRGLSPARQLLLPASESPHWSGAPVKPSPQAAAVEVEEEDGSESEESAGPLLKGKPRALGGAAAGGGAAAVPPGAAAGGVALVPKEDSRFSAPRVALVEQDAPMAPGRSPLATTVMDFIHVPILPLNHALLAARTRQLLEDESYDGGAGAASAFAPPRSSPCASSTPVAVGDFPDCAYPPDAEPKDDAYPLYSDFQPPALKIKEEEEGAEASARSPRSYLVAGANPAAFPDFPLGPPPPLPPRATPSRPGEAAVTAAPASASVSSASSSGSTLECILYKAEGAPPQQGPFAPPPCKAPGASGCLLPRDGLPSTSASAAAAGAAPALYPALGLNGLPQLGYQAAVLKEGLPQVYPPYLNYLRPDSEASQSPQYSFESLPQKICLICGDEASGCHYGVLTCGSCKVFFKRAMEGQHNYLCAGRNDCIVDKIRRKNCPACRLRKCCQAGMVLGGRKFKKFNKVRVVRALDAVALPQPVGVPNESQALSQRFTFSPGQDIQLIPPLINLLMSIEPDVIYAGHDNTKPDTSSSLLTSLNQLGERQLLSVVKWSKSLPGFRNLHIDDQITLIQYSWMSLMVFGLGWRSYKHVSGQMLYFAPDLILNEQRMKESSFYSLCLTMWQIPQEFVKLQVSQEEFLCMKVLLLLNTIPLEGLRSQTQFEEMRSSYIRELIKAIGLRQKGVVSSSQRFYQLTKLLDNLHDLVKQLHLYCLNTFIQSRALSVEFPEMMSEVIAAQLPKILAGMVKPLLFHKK
Thyrotropin receptor (Homo sapiens), sequence (P16473 whole entry, looked up): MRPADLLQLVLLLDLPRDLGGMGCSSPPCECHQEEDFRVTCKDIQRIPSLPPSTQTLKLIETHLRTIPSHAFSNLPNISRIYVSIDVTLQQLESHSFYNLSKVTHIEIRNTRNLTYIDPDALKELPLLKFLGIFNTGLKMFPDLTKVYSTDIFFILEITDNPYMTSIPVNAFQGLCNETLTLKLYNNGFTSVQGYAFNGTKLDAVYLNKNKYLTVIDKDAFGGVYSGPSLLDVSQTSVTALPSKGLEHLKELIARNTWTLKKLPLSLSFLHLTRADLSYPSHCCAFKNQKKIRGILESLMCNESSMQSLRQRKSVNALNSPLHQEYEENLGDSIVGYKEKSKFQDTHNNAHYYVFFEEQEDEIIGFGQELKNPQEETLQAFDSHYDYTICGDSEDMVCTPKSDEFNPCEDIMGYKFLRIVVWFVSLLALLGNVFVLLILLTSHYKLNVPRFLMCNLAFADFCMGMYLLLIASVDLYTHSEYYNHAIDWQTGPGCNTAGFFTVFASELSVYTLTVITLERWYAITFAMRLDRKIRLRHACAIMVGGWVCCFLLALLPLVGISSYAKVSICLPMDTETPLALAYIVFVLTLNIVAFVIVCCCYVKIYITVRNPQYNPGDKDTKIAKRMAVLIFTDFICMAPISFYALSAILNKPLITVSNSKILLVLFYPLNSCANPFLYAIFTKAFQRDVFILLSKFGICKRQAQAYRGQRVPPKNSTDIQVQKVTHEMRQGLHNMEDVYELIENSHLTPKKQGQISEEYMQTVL
Estrogen receptor (Homo sapiens), sequence (P03372 whole entry, looked up): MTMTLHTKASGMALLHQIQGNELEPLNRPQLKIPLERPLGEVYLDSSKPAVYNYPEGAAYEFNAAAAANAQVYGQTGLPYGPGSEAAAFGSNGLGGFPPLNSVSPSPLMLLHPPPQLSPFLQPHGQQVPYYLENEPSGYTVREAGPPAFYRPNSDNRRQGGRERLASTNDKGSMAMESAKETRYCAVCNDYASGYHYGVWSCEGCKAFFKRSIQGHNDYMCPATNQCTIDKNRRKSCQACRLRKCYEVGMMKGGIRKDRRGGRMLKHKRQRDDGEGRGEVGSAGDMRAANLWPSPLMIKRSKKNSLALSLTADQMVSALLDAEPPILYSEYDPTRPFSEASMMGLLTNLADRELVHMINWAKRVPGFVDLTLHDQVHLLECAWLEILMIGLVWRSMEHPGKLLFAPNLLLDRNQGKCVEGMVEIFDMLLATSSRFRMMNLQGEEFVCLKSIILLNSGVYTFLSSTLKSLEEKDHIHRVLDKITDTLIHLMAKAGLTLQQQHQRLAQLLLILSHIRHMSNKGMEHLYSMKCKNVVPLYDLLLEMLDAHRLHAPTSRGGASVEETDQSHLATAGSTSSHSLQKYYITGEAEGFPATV

CCOCCOC(=O)/C=C/c1ccc(OC)cc1
inactive: outcome [1] | Potency [2] | Potency [3] | Potency [4] | outcome [5] | outcome [6] | outcome [7] | Potency [8] | Potency [9] | Potency [10] | Potency [11] | outcome [12] | outcome [13]

N[C@@H](CCC(=O)N[C@@H](CS)C(=O)NCC(=O)O)C(=O)O
inactive: activity change [1] -0.793% [at 18.9 µM] | activity change, negative = inhibition [2] 20% [at 19 µM] | activity change, negative = cytotoxicity [3] -2.43% [at 19 µM] | activity change, negative = cytotoxicity [4] 8.98% [at 19 µM] | activity change, negative = cytotoxicity [5] 1.29% [at 19 µM] | cAMP activity change [7] 2.89% [at 18.9 µM] | activity change, negative = inhibition [14] 6.72% [at 19 µM] | activity change, negative = cytotoxicity [8] 5.49% [at 19 µM] | activation [9] -0.471% [at 19 µM] | activity change, negative = inhibition [10] 1.1% [at 18.9 µM] | activity change, negative = cytotoxicity [11] 2.33% [at 18.9 µM] | activity change, negative = cytotoxicity [15] 3.29% [at 19 µM] | viability change, negative = cytotoxic [12] 18.5% [at 15.8 µM] | activity change, negative = cytotoxicity [13] 1.41% [at 15.8 µM] | activation [16] 1.79% [at 15.8 µM]

FC(F)(F)c1ccccc1-n1ccnc1
inactive: outcome [1] | Potency [2] | Potency [3] | Potency [4] | outcome [5] | Potency [8] | Potency [9] | Potency [10] | Potency [15] | outcome [12] | outcome [13] | outcome [16] | outcome [17]

CC1=CCC(C(C)C)=CC1
inactive: outcome [1] | Potency [2] | Potency [3] | Potency [4] | outcome [6] | Potency [8] | Potency [9] | Potency [10] | Potency [11] | Potency [15] | outcome [12] | outcome [13]

CC(=O)c1sc(C)nc1C
inactive: outcome [1] | Potency [2] | Potency [3] | Potency [4] | outcome [5] | outcome [7] | Potency [8] | Potency [9] | Potency [10] | Potency [11] | Potency [15] | outcome [12] | outcome [13] | outcome [16] | outcome [17]

CC(C)C(=O)OCCc1ccccc1
inactive: outcome [1] | Potency [2] | Potency [3] | Potency [4] | outcome [6] | outcome [7] | outcome [14] | Potency [8] | Potency [11] | Potency [15] | outcome [12] | outcome [13] | outcome [16] | outcome [17]

ClCCCl
inactive: outcome [1] | Potency [2] | Potency [3] | Potency [4] | outcome [5] | outcome [6] | Potency [8] | Potency [9] | Potency [10] | Potency [11] | Potency [15] | outcome [12] | outcome [13] | outcome [17]

CN=C(NC#N)Nc1ccc(C2=NNC(=O)CC2C)cc1 (stereo unspecified)
inactive: outcome [1] | Potency [2] | Potency [3] | Potency [4] | outcome [7] | outcome [14] | Potency [8] | Potency [9] | Potency [10] | Potency [11] | Potency [15] | outcome [12] | outcome [13] | outcome [16]

Nc1cccc(O)c1
inactive: outcome [1] | Potency [2] | Potency [3] | Potency [4] | outcome [6] | outcome [7] | outcome [14] | Potency [8] | Potency [9] | Potency [10] | Potency [11] | Potency [15] | outcome [12] | outcome [13] | outcome [16] | outcome [17]
